# Shown is part of a subset that was picked to be rich in hits.
# Pf Dd2 inh – qHTS Primary assay for Inhibitors of Plasmodium falciparum Dd2 growth in vitro | P. falciparum Dd2 growth, SYBR Green, 72 h | Potency, µM (series often up to 28.9 µM), hits mostly inhibitors | 120,000 compounds, 4.3% hits; active = well fitted inhibition curve with a large enough effect; note: nearly all actives have a fitted effect of over 65% in size
#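 Readout: SYBR Green fluorescence, 485 nm excitation, 535 nm emission, after ~16 h lysis at 37C. Before that, Dd2-infected red cells (2.5% hematocrit) grew 72 h with compound, 29 uM top final concentration.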
# Hits are given with their value; - = inactive; [ ] = another dose, or the depositor's remark.
SMILES,Pf Dd2 inh
O[C@H]1CC[C@@H](Cc2cc(-c3ccccc3)on2)O[C@@H]1CNC1CCNCC1,-
Cc1ncc(C(=O)NCc2ccc3[nH]c(-c4ccccc4F)c(C)c3c2)c(C)n1,-
N#Cc1ccccc1CN1CCNc2nc(CNCc3ccc4c(c3)OCO4)n(Cc3ccccc3)c2C1=O,6.3µM
CC(C)NC(=O)c1ccc(-c2nnc3ccc(NC(=O)C4CCC4)cn23)cc1,4µM
CC1Oc2ccc(NC(=O)Cc3ccccc3)cc2CN(Cc2ccc(Cl)cc2)C1=O (centres undefined),-
COc1ccc(-c2nn(-c3ccccc3)cc2CN2CCCC(C)(O)C2)c(F)c1 (centres undefined),-
O=C1C(c2ccc(F)cc2)N(Cc2ccccc2Cl)C(=O)CN1C1CCCCC1 (centres undefined),-
Cc1cnc(C(=O)N2CCCC(Cc3noc(-c4ccccn4)n3)C2)cn1 (centres undefined),-
COc1ccc(CN2CC(CNc3ccccc3)C3(C2)CN(c2ccccc2)C3)cc1O (centres undefined),3.5µM
O=C(CN1CC2CC(C1)[C@H]1CCCC(=O)N1C2)N1CCN(c2ccccc2F)CC1 (some centres undefined),-
CCOc1ccc(CN2CCc3nc(N4CCN(c5ccccc5OC)CC4)ncc3C2)cc1OC,-
Cc1ccc(S(=O)(=O)c2cn(CC(=O)Nc3cccc(Cl)c3)c3ccccc3c2=O)cc1,-
COCCC(=O)N1CCC(N2C[C@H](O)C[C@H]2C(=O)NCc2cccc(OC)c2)CC1,-
CCOc1ccccc1C(=O)N1CCCN(C(=O)C2CC2)c2ccccc21,-
COc1ccc(C2C(C(N)=O)=C(C)Nc3nc(-c4ccccc4Cl)nn32)cc1 (centres undefined),-
COc1ccc(S(=O)(=O)c2c(O)c3ccc(C(=O)NCc4ccc(F)cc4)cc3[nH]c2=O)cc1,-
Cc1ccc(NC(=O)N[C@H]2C[C@@](O)(C(=O)N[C@@H](Cc3ccc(O)cc3)C(N)=O)C[C@@H](O)[C@@H]2O)cc1,-
Cc1ccccc1C(=O)Nc1nnc(S(=O)(=O)N(C)Cc2ccccc2)s1,-
Cc1cc(Cl)cc(Cl)c1CNCC1(O)CCCNC1 (centres undefined),7.9µM
O=C(c1cccs1)N1CCC(N2CC3CC(C2)[C@H]2CCCC(=O)N2C3)CC1 (some centres undefined),-
Cc1ccc(CN(C)Cc2ccc(F)cc2)cc1,-
CN1CCN(c2cc(=O)c3ccnc(-c4ccc([S+](C)(=O)[O-])cc4)c3o2)CC1,-
CS(=O)(=O)c1ccc(CN2C[C@H](O)C[C@H]2c2nc(-c3cccnc3)no2)cc1,-
CCc1ccccc1NC(=O)N1C[C@@H](F)C[C@H]1C(=O)N1CCc2ccccc2C1,3.2µM
CN(Cc1ccccc1)C(=O)[C@H]1O[C@H](CCN2CCN(Cc3ccccc3)CC2)CC[C@@H]1O,4.5µM
SMILES,Pf Dd2 inh
COc1ccc(Cl)cc1C(=O)NCc1nnc2ccc(-c3ccccc3)nn12,-
Cc1noc(C)c1-c1cc(-c2ccccc2)cn2cncc12,5.6µM
CNC(=O)CN1CCCC(N2CCN(c3cccc(C(F)(F)F)c3)CC2)C1 (centres undefined),-
C=CCNC(=O)C[C@@H]1CCN(C(=O)Nc2cccc(C(=O)OCC)c2)C[C@@H]1CC,-
COC[C@@H]1CN(Cc2cnn(C)c2C)C[C@H]1C(=O)NC1CC1,-
COc1cccc(NC(=O)Cn2c(C)cc3nc4n(c(=O)c32)CCCCC4)c1,-
CC(C)CNC(=O)Cc1c[nH]c2ncc(-c3cnn(C)c3)cc12,-
CC1CCN(CC2CCCN(C(=O)COc3ccc(F)cc3)CC2)CC1 (centres undefined),-
CC1=Nc2cc(C(=O)N3CCCCC3)ccc2Sc2ccc(C)cc21,-
CCc1ccc(S(=O)(=O)N2CCC(n3cnnc3CCOC)CC2)cc1,-
CCOc1ccc(-c2c(C)nn3c(C)c(C(=O)Nc4cccc(Cl)c4C)cnc23)cc1OCC,-
CN1[C@H](CO)C[C@H](CNC(=O)c2cn(CCN)nn2)[C@@H]1c1ccccc1F,-
CN(C)C(=O)c1cccnc1OC1CCN(S(=O)(=O)c2ccc3c(c2)CCC3)C1 (centres undefined),-
Cc1cc(C(=O)NCC2Cn3cccc3C(=O)N2Cc2ccccc2)n(C)n1 (centres undefined),-
COc1nccnc1NC1CCN(C(=O)Cc2ccsc2)CC1,-[5.79 µM]
COc1cccc(-c2cc(C3CCN(C(=O)Nc4cccc(Cl)c4C)CC3)[nH]n2)c1,-
Cc1cc(C)nc(N2CC3CCC(C2)N3CC(F)(F)F)c1,-
CCCNC(=O)N1CCC2(CCCCO2)CC1,-
Cn1cc(-c2cnc(Nc3ccncc3)c3c2CCO3)cn1,-
Cc1ccc(NC(=O)Cn2ccn3nc(-c4ccc(F)cc4)c(CO)c3c2=O)cc1Cl,-
Fc1ccc(-c2nnc3ccc(NCCc4ccccn4)nn23)nc1,-
CCc1ccc2oc(-c3cccc(NC(=O)COc4ccccc4Cl)c3)nc2c1,-
Cc1ccc(C(=O)N2CCN(C(=O)N3CC4CC(C3)[C@H]3CCCC(=O)N3C4)CC2)s1 (some centres undefined),-
COc1ccc(OC2CN(Cc3ccccc3)C2)cc1,-
Oc1ccc(-c2nc(C3CC3)nc3c2CCN(Cc2ccc(F)cc2)CC3)cc1,3.98µM
SMILES,Pf Dd2 inh
O=C(O)C[C@@H]1CCN(C(=O)COc2ccccc2)C[C@@H]1CCN1CCN(c2ccc(F)cc2)CC1,-
COc1cccc(C(=O)N2CCC(n3cc(-c4nc(C)no4)nn3)CC2)c1,-
Cc1oc2ccn(Cc3ccc(F)cc3)c(=O)c2c1C(=O)N1CCN(c2ccccn2)CC1,-
O=C1CC(c2ccccc2)N(Cc2ccc(F)c(F)c2)CCCCCN1 (centres undefined),10µM
O=C(c1cnccn1)N1CCCCCC1c1nnc(-c2ccccc2)o1 (centres undefined),-
Cc1cccc(C(=O)N2CCCC(c3noc(-c4cc5c(=O)[nH]c(C)cn5n4)n3)C2)c1 (centres undefined),5.6µM
CCc1ccc(CSc2nc(-c3ccccc3OC)nc3c2Cc2c(CO)cnc(C)c2O3)cc1,3.2µM
COc1ccccc1CCC(=O)N1[C@@H]2CC[C@H]1CC(NC(=O)c1ccncc1)C2 (some centres undefined),-
Cc1ccc(C)c(NC(=O)N2CCCC(c3noc(COc4ccccc4F)n3)C2)c1 (centres undefined),-
Cc1cccc(C)c1Nc1c(-c2cccs2)nc2ncccn12,-
Cc1ccc(NC(=O)N2CCCC(c3noc(COc4ccccc4F)n3)C2)c(C)c1 (centres undefined),-
CC(C)C[C@@H]1N[C@H](C(=O)O)Cc2cn(Cc3ccncc3)c3cccc1c23,-
CCc1ccc(CNC(=O)c2ccc(-n3c(C)cc4c3CCC(C)C4)cc2)cc1 (centres undefined),12.6µM
COCc1nc(C2CCCN(C(=O)c3sccc3C)C2)no1 (centres undefined),-
CC(c1cccs1)N(C)S(C)(=O)=O (centres undefined),-
CCN(C(C)=O)C1CCN(c2nc(CCN)nc3sc(C)c(C)c23)C1 (centres undefined),-
COc1ccc(NC(=O)c2cnn(-c3ccc(F)cc3F)c2C2CCN(C(=O)OC(C)(C)C)CC2)cc1Cl,7.9µM
CCc1cccc(NC(c2ccccc2)c2nnc(-c3ccccc3F)o2)c1 (centres undefined),11µM
COC1CCOC2(CCN(C(=O)Nc3ccc4c(c3)OCCO4)CC2)C1 (centres undefined),-
CCCC(=O)Nc1ccc2c(c1)nc(CN1CCN(C(=O)OCC)CC1)n2C(C)C,-
O=S(=O)(Cc1ccccc1)N1CCC2(CCCCO2)CC1,-
CN1CCN(CCCNC(=O)c2cnn(-c3ccccc3)c2C2CCN(C(=O)OC(C)(C)C)CC2)CC1,-
CC(=O)NC1(C)CCN(Cc2cnc(-c3cccc(N4CCOCC4)c3)s2)CC1,-

# From PubChem BioAssay
